The values below come from PubChem BioAssay AID1465 (SRMLSC, 2008).

For orientation: fold induction means the signal under treatment as a multiple of the control signal.

Hit rate of the full screen: of about 220,000 compounds, about 160 (0.073%) were called active. Not all results are given here. Measured potencies and affinities stand elsewhere. A number with no mark means an inactive call.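 Rule for the calls: active = fold induction of absorbance versus untreated yeast above a set limit, then at least 30% activation at any dose in follow-up; inconclusive = repeats straddling the limit, or above it without dose testing; inactive = fold induction below the set limit.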

This assay can be described thus: enhancers of respiration in Yfh1-depleted yeast, dose response, Friedreich's ataxia, plus single-dose screen (AID 1465). Particulars: S. cerevisiae Yfh1-off respiration, WST-1 reduction, 72 h; at 50 µM; hits give high values.
As to `O=[N+]([O-])c1ccc(/C=N/Nc2nc(NCc3ccccc3)nc(N3CCOCC3)n2)cc1`, the fold induction is 1.08.
As for `O=[N+]([O-])c1cccc(/C=N/Nc2nc(NCc3ccccc3)nc(N3CCOCC3)n2)c1`, the figure is 1.03; as for `CCCCN1C(=O)C2C(c3ccc(OC)cc3O)NC(CC(C)C)(C(=O)O)C2C1=O` (stereo not drawn), 0.99.
As for `CCCC(=O)NC(c1ccc2c(c1)OCO2)c1cc(Cl)c2cccnc2c1O` (stereo not drawn), the figure is 1.12.
For `CCCC(=O)NC(c1ccc(OC)cc1)c1ccc2cccnc2c1O` (stereo not drawn) the value was 0.96; for `CCCC(=O)NC(c1ccc(OC)c(OC)c1)c1cc(Cl)c2cccnc2c1O` (stereo not drawn), 1.13; for `COc1ccc(C(NC(=O)c2cccnc2)c2cc(Cl)c3cccnc3c2O)cc1OC` (stereo not drawn), 0.98.
Consider `O=C(CS(=O)(=O)c1c[nH]c2ccccc12)N1CCCCCC1`, for which the fold induction is 1.02.
For `CCCc1cc(=O)n(-c2nc3ccccc3s2)[nH]1` the value was 1; for `CC(=NC1CC1)c1c(-c2ccccc2)[nH]n(-c2nc3ccccc3s2)c1=O`, 0.93.
Regarding `Cc1ccc(S(=O)(=O)NCC(=O)OCc2ccccc2)cc1`, the fold induction was 0.97.
As for `COc1ccc(CN2C(=O)[C@H]3Cc4c([nH]c5ccccc45)C(C)(C)N3C2=O)cc1`, the figure is 0.81; as for `CC(C)C(=O)NC(c1ccccc1)c1cc([N+](=O)[O-])c2cccnc2c1O` (stereo not drawn), 0.98.
Consider `CCC(=O)NC(/C=C/c1ccccc1)c1cc([N+](=O)[O-])c2cccnc2c1O` (stereo not drawn), for which the fold induction is 1.36.
As for `O=[N+]([O-])c1cc(Cl)c2cccnc2c1O`, the figure is 0.89; as for `O=[N+]([O-])c1cc(Cl)c(O)c2ncccc12`, 1.15.
For `O=C(NNC(=O)c1cccnc1)Nc1cccc(Cl)c1Cl` the value was 0.89.
For `Cc1cnccc1CN(C)Cc1nc(Cc2ccccc2Cl)no1` the value was 0.85; for `CCC1(C(=O)O)NC(c2cccc(OC)c2O)C2C(=O)N(c3ccccc3)C(=O)C21` (stereo not drawn), 1.01; for `Cc1cc(C)n2nc(-c3sccc3-n3c(C)ccc3C)cc2n1`, 1.01.
`COc1ccc(CN2C3CCCC2CC(NC(=O)Nc2cccc(C)c2)C3)cc1` (stereo not drawn): the fold induction was 0.96.
Take `Cc1ccc(C(=O)c2c(C)oc3c2C(=O)C(=O)c2ccccc2-3)cc1`: the fold induction is 1.18.
As for `Cc1oc2c(c1C(=O)O)C(=O)c1ccccc1C2=O`, the figure is 1.01.
As to `C=CCn1c(C)cc(C(=O)COc2ncnc3sccc23)c1C`, the fold induction is 0.88.
For `COc1ccccc1N(CN1C(=O)c2ccccc2C1=O)C(=O)c1cccc(C)c1` the value was 0.82; for `O=C(CCCn1nnc2ccccc2c1=O)N[C@H](C(=O)O)c1ccccc1`, 1.02; for `O=C(O)c1cccc(NC(=S)N/N=C/c2cccc(O)c2)c1`, 1.03.
Turning to `O=C(O)c1cccc(NC(=S)N/N=C/c2cccnc2)c1`, the fold induction was 0.98.
As for `COc1c(Cl)cc(Cl)cc1C(=O)n1nc(C)cc1C`, the figure is 0.88; as for `CCOC(=O)c1ccc(NNC(=O)CC)c([N+](=O)[O-])c1`, 1.03; as for `CNc1nc2c(c(=O)[nH]c(=O)n2C)n1CCOC`, 1.02.
For `O=C1NC(=O)/C(=C\c2ccc(N3CCOCC3)o2)N1` the value was 0.97; for `O=C1NC(=O)/C(=C/c2ccc(N3CCOCC3)o2)N1`, 1.01; for `COc1ccccc1C(CC(=O)N1CCCC1)c1ccc2c(c1)OCO2` (stereo not drawn), 0.99.
As for `NNC(=O)CCc1c[nH]c2ccccc12`, the figure is 0.93; as for `CC[n+]1c(/C=C2/C=C(C)CC(C)C2)sc2ccccc21` (stereo not drawn), 0.96.
As for `CC[n+]1c(/C=C(\C)SC)sc2ccccc21`, the fold induction is 0.92.
As for `CC[n+]1c(/C=C2\C=C(C)CC(C)(C)C2)sc2ccccc21`, the fold induction is 0.86.
For `CC[n+]1c(/C=C2\C=C(C)CC(C)C2)sc2ccccc21` (stereo not drawn) the value was 0.873.
For `COc1ccc(C(=O)COC(=O)c2ccc(N(C)C)cc2)cc1` the value was 1.01; for `Cc1[nH]nc(SCC(=O)NC2CCCC2)c1[N+](=O)[O-]`, 1.05.
As to `COCC(=O)N1CCCN(c2nc3c(C)cccc3cc2C#N)CC1`, the fold induction is 0.96.
On to `CCC(=O)N1COC[C@@H]1Cc1ccccc1`, for which the fold induction is 1.04.
Take `COC(=O)c1cc2c(ccn2-c2ccc(F)cc2)n1Cc1ccc(C#N)cc1`: the fold induction was 1.03.
For `CCC(C(=O)O)N1C(=O)/C(=C/C(C)=C/c2ccccc2)SC1=S` (stereo not drawn), the fold induction is 1.22.
In the case of `O=C(O)C(Cc1ccccc1)N1C(=O)/C(=C/c2ccccc2)SC1=S` (stereo not drawn), the fold induction is 0.93.
As for `Cn1cccc1/C=C1\SC(=S)N(Nc2ccccc2)C1=O`, the figure is 1.02.
For `Cn1cccc1/C=C1\SC(=S)N(NC(=O)c2ccccc2)C1=O` the value was 1.81; for `NC(=O)c1cccc2c(=O)oc3ccccc3c12`, 0.99.
For `CN1CCN(C(=O)c2cc(C(C)(C)C)cc(C(C)(C)C)c2)CC1` the value was 1.02.
Consider `Cn1nnnc1P(=O)(c1ccccc1)c1ccccc1`, for which the fold induction was 1.15.
`O=C(Nc1ccccc1-c1nc2ccccc2[nH]1)c1ccc(N2C(=O)CCC2=O)cc1`: the fold induction is 1.11.
As for `CC1=C(N2CCOCC2)CCC1=O`, the figure is 0.92; as for `O=c1c(N2CCOCC2)c(N2CCOCC2)c1=O`, 1.08; as for `Cc1nc2ccc(NC(=O)COc3ccccc3[N+](=O)[O-])cc2s1`, 0.97.
As for `CN(C(=O)COC(=O)c1ccc(Cl)cc1N)C1CCCCC1`, the figure is 1.06.
Turning to `CC(=O)c1cccc(NC(=O)N2CCCC2C(=O)Nc2c(C)cccc2C)c1` (stereo not drawn), the fold induction was 1.07.
As to `COc1ccc(C2=NN(c3nc4ccccc4s3)C(=O)/C2=C\N(C)C)cc1`, the fold induction was 1.14.
As for `COc1ccc(C2=NN(c3nc(C)cc(C)n3)C(=O)C2)cc1`, the figure is 1.09; as for `CC(=O)Oc1cccc(-c2nc3ccccc3c(=O)o2)c1`, 0.89.
For `CCOC(=O)c1[nH]c2ccccc2c1NC(=O)C1CCCCC1` the value was 1.05; for `Cc1ccc2c3c(cccc13)-c1ccccc1C2=O`, 0.91.
Consider `Cc1coc2c1C(=O)C(=O)c1c-2ccc2c1CCCC2(C)C`, for which the fold induction was 1.54.
